Assay [1] concerns the target ATP-dependent translocase ABCB1 (Homo sapiens) (UniProt P08183). Put plainly: P-glycoprotein substrate transport blockade – cell-based (AID 377). The settings on record: MDR1-expressing cells, fluorescent substrate accumulation slope; stronger effect = higher value; concentration not given here.
Assay [2] in a line: blockers of polyQ-driven CASP3 activation – cell-based (AID 1583). As to conditions: polyglutamine-induced caspase-3 activation, cell assay; stronger effect = higher value;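 tested at 10 µM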.
Assay [3] is described as follows: yeast 75Q aggregation reduction – 75Q-TubU reporter (AID 1593). As to conditions: Yeast 75Q polyglutamine aggregation reporter.
A short description of assay [4]: restoration of touch response, mutant HTT neurons – whole organism, C. elegans mechanosensory neurons, N-terminal huntingtin (AID 1599). The settings on record: C. elegans polyQ-huntingtin mechanosensory neurons, stronger effect = higher value.
Assay [5] is described as follows: blockers of cytochrome c efflux from mitochondria – biochemical, purified mitochondria (AID 1603).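 Note: mouse liver mitochondria challenged with calcium chloride; signal normalized to the plate average as 100%.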 The settings on record: stronger effect = lower value.
A short description of assay [6]: polyglutamine aggregate formation blockers (AID 1604). As to conditions: polyglutamine-induced protein aggregation inhibition assay; stronger effect = higher value; tested at 2.5 µM.

Results filed as inconclusive are left out. For some of these results: Results with a measured potency or affinity are listed apart. The source made the active and inactive calls. Cut-off read from the data, not from the text of the source: active = fluorescence slope change above about 50%; inconclusive = mostly about 31% to 49%; inactive = weaker than that.

ATP-dependent translocase ABCB1 (Homo sapiens), sequence (P08183 whole entry, looked up): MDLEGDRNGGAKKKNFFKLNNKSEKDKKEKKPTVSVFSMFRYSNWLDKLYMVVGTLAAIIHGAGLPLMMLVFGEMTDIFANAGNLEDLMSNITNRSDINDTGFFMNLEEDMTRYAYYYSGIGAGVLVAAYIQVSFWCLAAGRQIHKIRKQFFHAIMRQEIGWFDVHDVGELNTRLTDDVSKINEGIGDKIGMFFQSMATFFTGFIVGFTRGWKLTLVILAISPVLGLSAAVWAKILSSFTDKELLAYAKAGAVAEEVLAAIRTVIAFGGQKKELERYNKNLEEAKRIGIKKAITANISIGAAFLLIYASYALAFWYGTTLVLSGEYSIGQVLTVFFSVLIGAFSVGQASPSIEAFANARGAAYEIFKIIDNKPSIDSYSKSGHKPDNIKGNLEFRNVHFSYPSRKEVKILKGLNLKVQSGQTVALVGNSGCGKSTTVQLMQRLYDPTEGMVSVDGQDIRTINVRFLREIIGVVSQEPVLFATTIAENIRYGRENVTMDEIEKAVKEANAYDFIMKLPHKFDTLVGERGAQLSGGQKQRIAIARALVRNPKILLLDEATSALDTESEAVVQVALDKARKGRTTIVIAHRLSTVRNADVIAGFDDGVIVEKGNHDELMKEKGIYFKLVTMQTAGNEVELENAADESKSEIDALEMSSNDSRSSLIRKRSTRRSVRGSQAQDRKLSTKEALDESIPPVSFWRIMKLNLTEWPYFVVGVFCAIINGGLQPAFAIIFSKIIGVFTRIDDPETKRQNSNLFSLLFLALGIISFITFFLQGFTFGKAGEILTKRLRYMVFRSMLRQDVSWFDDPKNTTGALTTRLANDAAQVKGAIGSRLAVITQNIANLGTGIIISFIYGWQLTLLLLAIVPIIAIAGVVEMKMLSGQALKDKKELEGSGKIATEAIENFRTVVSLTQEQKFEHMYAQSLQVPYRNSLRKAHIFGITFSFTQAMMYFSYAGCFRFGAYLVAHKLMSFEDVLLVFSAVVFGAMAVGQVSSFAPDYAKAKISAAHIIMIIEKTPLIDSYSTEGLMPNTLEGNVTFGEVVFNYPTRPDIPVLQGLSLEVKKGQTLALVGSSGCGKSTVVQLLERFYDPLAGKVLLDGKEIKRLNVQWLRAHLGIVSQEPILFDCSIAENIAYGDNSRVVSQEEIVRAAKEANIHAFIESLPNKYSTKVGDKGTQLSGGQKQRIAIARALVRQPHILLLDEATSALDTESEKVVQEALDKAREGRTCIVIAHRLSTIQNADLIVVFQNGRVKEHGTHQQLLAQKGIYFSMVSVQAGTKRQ

Turning to `CCOc1ccc(Cc2nccc3cc(OCC)c(OCC)cc23)cc1OCC`, the fluorescence slope change in assay [1] was 86.8% (active). In assay [2], the inhibition – broadly, the drop in the measured response relative to a control, in per cent – amounted to 34.8%. The compound also came in with a score in assay [3] of 1.54. The rescue above control in assay [4] is -2.91. In addition, the cytochrome c release ratio in assay [5] worked out at 1.13. Besides, in assay [6], the inhibition of aggregation is -10.6%.
Take `O=C(O)CCCCC1CCSS1` (configuration not stated): the inhibition in assay [2] was -33.9%. This compound also came in with a score in assay [3] of 0.61. The compound further returned a rescue above control in assay [4] of 2.24. Besides, the cytochrome c release ratio in assay [5] was 0.89. Moreover, the inhibition of aggregation in assay [6] stood at 39.2%.
In the case of `CN(C)CCC=C1c2ccccc2C=Cc2ccccc21`, the fluorescence slope change in assay [1] is 73% (active). In assay [2], the inhibition was -2.52%. Further, the score in assay [3] worked out at 1.44. The rescue above control in assay [4] turned out to be 5.55. For the same compound, the cytochrome c release ratio in assay [5] worked out at 1.17. Besides, the inhibition of aggregation in assay [6] was 84.1%.
Take `CCCCC1C(=O)N(c2ccccc2)N(c2ccccc2)C1=O`: in assay [2], the inhibition came out at 9.66%. This compound came in with a score in assay [3] of 0.64. Further, the rescue above control in assay [4] worked out at 2.39. For the same compound, the cytochrome c release ratio in assay [5] turned out to be 0.96. Besides, in assay [6], the inhibition of aggregation was found to be 76%.

For the origin of these results see PubChem BioAssay.
